Source: publication PMC7819943, “Rice protein-binding microarrays: a tool to detect cis-acting elements near promoter regions in rice”
Over roughly 39,000 sequences, “fluorescence intensity (a.u.)” has its median near 4,300; the highest 2% begin near 39,000. What follows is part of a selection rich in the highest values, with near analogues and random picks from the rest.

These sequences were tested against T1, OsSMF1 (Oryza sativa, UniProt Q6ZLB0 1-436) (assay: protein-binding microarray (RPBM); PBS, 2% BSA, 51.3 ng/ul salmon testes DNA, 50 uM zinc acetate, 200 nM TF, 25 C, 1 h; high values mean tight binding). Details: protein: recombinant; tags: N-terminal polyhistidine and DsRed monomer fusion (pET32a); chain copies: 2; label: CyDye5-dUTP incorporated in the synthesized complementary strand; 3' TTTTT single-stranded linker to array surface; dsDNA, one strand shown.
T1 sequence: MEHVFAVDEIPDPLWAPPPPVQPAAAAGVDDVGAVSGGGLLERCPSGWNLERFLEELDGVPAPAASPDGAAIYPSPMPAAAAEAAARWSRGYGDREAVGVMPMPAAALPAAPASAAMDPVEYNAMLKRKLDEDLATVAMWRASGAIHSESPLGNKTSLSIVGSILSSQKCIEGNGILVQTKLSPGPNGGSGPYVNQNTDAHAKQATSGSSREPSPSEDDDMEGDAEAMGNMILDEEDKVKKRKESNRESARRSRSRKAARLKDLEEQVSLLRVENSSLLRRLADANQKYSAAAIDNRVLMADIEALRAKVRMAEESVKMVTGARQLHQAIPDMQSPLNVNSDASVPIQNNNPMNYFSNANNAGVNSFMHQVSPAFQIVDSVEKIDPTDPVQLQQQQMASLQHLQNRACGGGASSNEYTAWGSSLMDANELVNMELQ
How it was run: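 The binding signal for each feature is its fluorescence intensity in arbitrary units. An Axon 4000B scanner was used to read a custom Agilent array that had been made double-stranded with Cy5-dUTP primer extension, blocked with 2% BSA, incubated at 25 °C for 1 h with 200 nM protein in PBS, 2% BSA, salmon testes DNA and 50 µM zinc acetate, and washed. The protein was an N-terminal polyhistidine–DsRed transcription factor fusion from E. coli BL21-CodonPlus, purified on Ni–NTA.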

Sequence	binding signal
ATTATGTAATGCCTGTTGATGTCAGACCACTCCAAATGCTCGGAGTCACCTAGTGCAG	3480 fluorescence intensity (a.u.)
CGAATCTTTTGAGCCTAATTAATCTATCATTAGCACATGTCGGAGTCACCTAGTGCAG	3170 fluorescence intensity (a.u.)
GTACTACTCCCTCCGTTTCTCCCTCCGTTTCAAAATGTTTCGGAGTCACCTAGTGCAG	3220 fluorescence intensity (a.u.)
TCTTGACATCCGGAATCATCACGCTCTTCCCAATCGAGGTCGGAGTCACCTAGTGCAG	3680 fluorescence intensity (a.u.)
TAAAATAGTTTTAAAACTTTAAGTTGAAAGTAAATACTTTCGGAGTCACCTAGTGCAG	27900 fluorescence intensity (a.u.)
CGTGTGTAACTTTGGAACCTGCCACGGGAGAGCGAATTCCCGGAGTCACCTAGTGCAG	25500 fluorescence intensity (a.u.)
GGGCTTGCCCATTACGCGTTGCTATAGACGCCCTTTCATTCGGAGTCACCTAGTGCAG	41600 fluorescence intensity (a.u.)
TCAGCTGGCATGCATGGCAACATATATATGGCTGGAAGTACGGAGTCACCTAGTGCAG	40000 fluorescence intensity (a.u.)
GCCGCACCGGTCGGTTTCAGCGCGTGTGACACGCAGATTCCGGAGTCACCTAGTGCAG	3500 fluorescence intensity (a.u.)
GGATATGTATAACAATGTGGGTCAGCAATATTGAACTATGCGGAGTCACCTAGTGCAG	3650 fluorescence intensity (a.u.)
CCACCGCCGCCACACAGTCCGCTTCGGTTCCCCGTTTCCGCGGAGTCACCTAGTGCAG	65500 fluorescence intensity (a.u.)
CTGAATTTGACTCTTGGATGGTGACTATGATGTCCAAGTACGGAGTCACCTAGTGCAG	45100 fluorescence intensity (a.u.)
GGGCAGCGTGTACAAGCCGGACAACGTGTCGCCGCCGGAGCGGAGTCACCTAGTGCAG	3340 fluorescence intensity (a.u.)
CTTTTCCCCGACTAAACACACCCATACTGTCAAAAGGTAACGGAGTCACCTAGTGCAG	26800 fluorescence intensity (a.u.)
ATTATAGGTCCAGCTAAGTTGGCCCTGGTATATATATTGGCGGAGTCACCTAGTGCAG	3980 fluorescence intensity (a.u.)
TGGCCATCGCCTACGGTGAGCAGTCATCGTCGTCCATCCGCGGAGTCACCTAGTGCAG	4090 fluorescence intensity (a.u.)
GGTGCAGTTCATCATATGTGTTAGACTAATTGAGTAATTGCGGAGTCACCTAGTGCAG	36500 fluorescence intensity (a.u.)
ATCGAAGGCGAGAGCTCTTCTTCTTCCCCTCCTCCAAGCACGGAGTCACCTAGTGCAG	60500 fluorescence intensity (a.u.)
GCGGCTTCTCGCCGGCGGCGACCACCACCCGTCACCCACCCGGAGTCACCTAGTGCAG	3380 fluorescence intensity (a.u.)
AATTTCAGTACTCAGTTCATTAAATTAATTAAAGAAAGGCCGGAGTCACCTAGTGCAG	51100 fluorescence intensity (a.u.)
CATGTCAGACAGTCCACGTCATCACCTTTCTCTCCCCTCTCGGAGTCACCTAGTGCAG	38200 fluorescence intensity (a.u.)

Sequence	binding signal
GAACGGGACCAGCTACTATAGTGAAATTTAGATTTCAAAGCGGAGTCACCTAGTGCAG	42200 fluorescence intensity (a.u.)
GACTAACAAAATCGTTGAAACTTGCGAAGTTTCTTTTGATCGGAGTCACCTAGTGCAG	64700 fluorescence intensity (a.u.)
CGAGATATAATTGCCATGTCATTGCCACGTCAATGTCACGCGGAGTCACCTAGTGCAG	49600 fluorescence intensity (a.u.)
ACGCGCGGGCGTGGCTGACGTGGCCCGGAGAAGGCGGAGGCGGAGTCACCTAGTGCAG	5770 fluorescence intensity (a.u.)
TCGAAGAAGCCCTTTATTTCTCTTTTCGATACTCACACAACGGAGTCACCTAGTGCAG	3260 fluorescence intensity (a.u.)
AAAATTATGTTGTCATTTTAATATATTTGAATAATACATTCGGAGTCACCTAGTGCAG	3560 fluorescence intensity (a.u.)
GTGCAGATCCACTGTCTGCTCATTGGGCTTATTCATGGCTCGGAGTCACCTAGTGCAG	40700 fluorescence intensity (a.u.)
GGGGAGCTTTGCCCCTGCGCACACTTGTCACGCTCACGCACGGAGTCACCTAGTGCAG	3220 fluorescence intensity (a.u.)
GACTACGCGTACGCCACGCCACAACGCTTCTCGCTCTCCCCGGAGTCACCTAGTGCAG	4510 fluorescence intensity (a.u.)
GCCGCTGCACCGCCCCAGCCTCCTCCTCCCCACCGATGCCCGGAGTCACCTAGTGCAG	3150 fluorescence intensity (a.u.)
GTTACGACAAGTGCCACAAACCAGCAGAAGCAAAGGTAGACGGAGTCACCTAGTGCAG	47900 fluorescence intensity (a.u.)
ATATAGATCATCATCAAGACTACGTATTATTCACTATTCACGGAGTCACCTAGTGCAG	3160 fluorescence intensity (a.u.)
CTCACTGGTATGCTCACCACCACTTTAAGACTGTGTTTGTCGGAGTCACCTAGTGCAG	3730 fluorescence intensity (a.u.)
GCAGGCTGAATAAAACTGTATTGTCATCGATGATATTGGTCGGAGTCACCTAGTGCAG	5020 fluorescence intensity (a.u.)
AAATAGTCACACATAAAATACTATTCATATTTTATCATCTCGGAGTCACCTAGTGCAG	13500 fluorescence intensity (a.u.)
GATTACATGTAGACTATTTATCTACGTGGACAAAATCTCTCGGAGTCACCTAGTGCAG	13100 fluorescence intensity (a.u.)
AAGTCCTCCCACAAGTCAACCAACCAAAACCACGTCCAAACGGAGTCACCTAGTGCAG	3420 fluorescence intensity (a.u.)
CAATCTGTCATCTCTTTACCAGTCTCATTGACATGTGGGCCGGAGTCACCTAGTGCAG	3270 fluorescence intensity (a.u.)
CAAGCCAAGTCTGAAGAAGAAGAACTAGTCATCGCTTGCCCGGAGTCACCTAGTGCAG	3820 fluorescence intensity (a.u.)
TGCACGCACAGCCATCCACAAGCCATGAGCCGGCGCGAGACGGAGTCACCTAGTGCAG	3640 fluorescence intensity (a.u.)
AGGTGCAGATGCTACTACTGATCTGGAACAGTGATCTCCACGGAGTCACCTAGTGCAG	3180 fluorescence intensity (a.u.)
